Rows were chosen to be rich in hits. Some 2.4% of all compounds tested hit in one or more screens of this group.
POLI inh: DNA polymerase iota (human) inhibition; Pol iota fluorescent replication assay, 10 min; Potency, µM (doses to about 115 µM), actives largely listed as inhibitors; 390,000 compounds, 1% hits; AID 588590
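Fluorescent replication assay read twice, at 0 min and 10 min after adding 50 nM (final) substrate. Enzyme (10 nM) and compounds were first incubated 15 min at room temperature; enzyme-free buffer wells were negative controls.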
Pol eta inh-1: blocks human DNA polymerase eta activity; Q9Y253; recombinant Pol eta, fluorescent DNA replication assay; Potency, µM (top dose mostly 114 µM), most hits filed as inhibitors; 390,000 compounds, 1.2% hits
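Pol eta (10 nM) was preincubated with compounds for 15 min at room temperature, after which fluorescent replication substrate (50 nM final) was added to start the reaction. Fluorescence was read kinetically at 0 and 10 min.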
Pol beta inh: DNA polymerase beta (human) inhibition; P06746; Pol beta primer extension/strand displacement, fluorescence kinetic; Potency, µM (highest dose often 114 µM), usual class: inhibitors; 340,000 compounds, 1.3% hits
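Curves were derived by four-parameter Hill fits of normalized qHTS data. The kinetic fluorescent primer-extension read was taken at 0 and 10 min after 50 nM substrate, following a 15 min room-temperature preincubation of 10 nM enzyme with compounds.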
WRN helicase inh-1: blocks human WRN helicase; Q14191; WRN helicase unwinding, fluorescent forked duplex, kinetic; Potency, µM (top dose mostly 114 µM), most hits filed as inhibitors; 360,000 compounds, 0.46% hits; further: nearly all actives have a fitted effect of over 55% in size
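Screening of the MLSMR collection measured strand separation of a quenched forked DNA duplex (100 nM) by 20 nM WRN with 2 mM ATP, all final. Compounds were preincubated with enzyme 15 min at room temperature.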
FEN1 inh-1: human FEN1 inhibition | P39748 | Recombinant FEN1 flap cleavage, fluorescence, 15 min | Potency, µM (top dose mostly 114 µM), most hits filed as inhibitors | 390,000 compounds, 0.35% hits | AID 588795; further: nearly all actives have a fitted effect of over 65% in size
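Nuclease activity of 10 nM FEN1 was measured after 15 min of room-temperature exposure to titrated compounds, by adding 50 nM flap substrate and reading plates at 0 and 15 min.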
Pol kappa inh-1: DNA polymerase kappa (human) inhibition; Q9UBT6; Potency, µM (series often up to 107 µM), usual class: inhibitors; 400,000 compounds, 0.53% hits; purified Pol kappa, fluorescent DNA synthesis assay, 10 min
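Here, compound and 10 nM enzyme are combined for 15 min at room temperature; adding 50 nM substrate (final) starts DNA synthesis, tracked by fluorescence at 0 and 10 min against buffer-only wells.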
TbPGK inh: TbPGK inhibition, hit validation. shares compounds with Pol kappa inh-1. TbPGK coupled GAPDH assay, Kinase-Glo luminescence. Potency, µM (doses to about 57.5 µM), actives largely listed as inhibitors. 500 compounds, 79% hits. AID 686980; further: nearly all actives have a fitted effect of over 65% in size
Target sequence (P07378 whole entry, looked up): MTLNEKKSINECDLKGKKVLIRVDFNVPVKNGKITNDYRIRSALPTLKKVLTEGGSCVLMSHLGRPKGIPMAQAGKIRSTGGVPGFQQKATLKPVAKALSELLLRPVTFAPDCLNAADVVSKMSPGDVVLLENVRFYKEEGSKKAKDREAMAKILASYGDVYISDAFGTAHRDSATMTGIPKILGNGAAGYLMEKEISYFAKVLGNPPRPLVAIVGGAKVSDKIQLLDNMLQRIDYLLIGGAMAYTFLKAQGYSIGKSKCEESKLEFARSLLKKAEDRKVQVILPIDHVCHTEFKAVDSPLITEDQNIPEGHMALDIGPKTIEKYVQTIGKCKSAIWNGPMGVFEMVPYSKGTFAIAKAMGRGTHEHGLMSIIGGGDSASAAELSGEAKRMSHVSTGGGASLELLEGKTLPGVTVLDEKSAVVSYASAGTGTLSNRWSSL
POLI cherry-pick: Human Pol iota inhibitor confirmatory assay. shares compounds with Pol kappa inh-1. AID 720496. 1,500 compounds, 77% hits. Pol iota primer extension, TAMRA/BHQ fluorescence. Potency, µM, actives largely listed as inhibitors
GALK confirm: confirmation of human galactokinase (GALK) inhibitors; shares compounds with Pol eta inh-1; purified GALK, Kinase-Glo ATP depletion luminescence; Potency, µM (top dose mostly 115 µM), usual class: inhibitors; 150 compounds, 70% hits
GALK redox cs: generates H2O2 by redox cycling, flagging GALK artifacts | shares compounds with Pol eta inh-1 | Phenol red-HRP H2O2 redox cycling, absorbance 600 nm | Potency, µM (top dose mostly 115 µM), hits mostly inhibitors | 150 compounds, 40% hits | AID 2035
HEK293 viability: counter-screen for GALK inhibitors: HEK293 cell cytotoxicity; shares compounds with Pol eta inh-1; HEK-293 viability, ATP luminescence (CellTiter-Glo), 24/48 h; 170 compounds, 10% hits; Potency, µM (highest dose often 46.1 µM), usual class: inhibitors
Pol kappa inh-2: Pol kappa (human) inhibition, cherry-pick confirmation. Potency, µM, hits mostly inhibitors. shares compounds with Pol eta inh-1. purified Pol-kappa, fluorescent strand-displacement substrate. 920 compounds, 76% hits
Pol eta inh-2: Pol eta (human) inhibition, cherry-pick confirmation. 2,600 compounds, 64% hits. Pol eta primer extension, TAMRA/BHQ fluorescence, 10 min. Potency, µM, actives largely listed as inhibitors. shares compounds with Pol eta inh-1
FEN1 inh-2: FEN1 inhibition, cherry-pick retest; shares compounds with FEN1 inh-1; FEN1 flap cleavage, TAMRA/BHQ2 fluorogenic DNA substrate; Potency, µM, hits mostly inhibitors; 880 compounds, 79% hits; AID 720498; further: nearly all actives have a fitted effect of over 60% in size
WRN helicase inh-2: WRN helicase inhibition, cherry-pick retest; shares compounds with WRN helicase inh-1; WRN helicase DNA unwinding, fluorescence kinetic; Potency, µM (highest dose often 57.1 µM), most hits filed as inhibitors; 610 compounds, 63% hits; AID 720497; further: nearly all actives have a fitted effect of over 65% in size
TO displacement: counter-screen for WRN helicase inhibitors: DNA binding; shares compounds with WRN helicase inh-1; thiazole orange DNA binding displacement, fluorescence; Potency, µM (series often up to 57.1 µM), actives largely listed as inhibitors; 610 compounds, 10% hits;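 further: drop in dye fluorescence marks compound binding to DNA; nearly all actives have a fitted effect of over 60% in size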
BLM helicase inh: counter-screen for WRN helicase inhibitors: human BLM helicase inhibition | shares compounds with WRN helicase inh-1 | Recombinant BLM helicase DNA unwinding, red fluorescence | Potency, µM (doses to about 57.1 µM), usual class: inhibitors | 610 compounds, 60% hits | AID 720503; further: nearly all actives have a fitted effect of over 60% in size
Numbers stand for hits; n = inactive; u = inconclusive; x = not tested or not shown. The call rests on the fitted dose curve; in most records, active means well fitted curve in the direction sought with a large enough effect; inconclusive means small, poorly fitted or top-dose-only effect, or another doubt; inactive means no such curve, though single readings can be large; an effect the other way counts as inactive or inconclusive.

SMILES	POLI inh	Pol eta inh-1	Pol beta inh	WRN helicase inh-1	FEN1 inh-1	Pol kappa inh-1	POLI cherry-pick	Pol eta inh-2	WRN helicase inh-2	TO displacement	BLM helicase inh	others
O=C(O)/C(=C\c1ccc(Cl)cc1)c1ccc(S(=O)(=O)N2CCCC2)s1	n	u	x	n	n	u	x	x	x	x	x
O=C(O)c1cccc(-n2cccc2/C=N/O)c1	11.2µM	3.16µM	12.6µM	u	u	35.5µM	18.9	30.1	24.1µM	n	19.2µM
Cc1nc2cnc(N3CCOCC3)nc2n(Cc2ccc(F)cc2)c1=O	x	x	x	x	x	n	x	x	x	x	x
CCc1cccc(NC(=O)Cn2c(=O)n(-c3ccccc3C)c(=O)c3c2c2cc(C)ccc2n3C)c1	n	n	n	x	n	n	x	x	x	x	x
O=C1CC(c2ccco2)CC(O)=C1C=Nc1cc(Cl)ccc1O (centres undefined)	u	35µM	20µM	u	n	u	42	30	22µM	n	7.6µM
COc1ccc(/C=C/c2ccccn2)cc1	n	x	x	x	n	n	x	x	x	x	x
CCCCNC(=O)c1cc2cccc([N+](=O)[O-])c2[nH]1	n	n	n	n	n	n	x	x	x	x	x
COc1ccc2nc3cc(Cl)ccc3c(Nc3ccc(O)c(CN4CCN(C)CC4)c3)c2c1	u	u	x	18µM	22µM	79µM	u	x	6.1µM	11µM	22µM
O=C(CCCN1C(=O)/C(=C/c2ccco2)SC1=S)Nc1ccccc1C(=O)O	22.4µM	11.2µM	n	31.6µM	u	u	33.6	19	19.2µM	n	24.1µM	Pol kappa inh-2=8.44
COc1cccc(C(=O)Nc2ccccc2-c2nnc(-c3ccc(C(C)(C)C)cc3)o2)c1	n	n	n	x	n	n	x	x	x	x	x
CC(=O)Nc1ccc2nc3c(=O)[nH]c(=O)[nH]c3nc2c1	8.9µM	x	28µM	x	28µM	28µM	12	17	3.8µM	n	1.4µM	Pol kappa inh-2=2.4;FEN1 inh-2=38
O=C(O)c1[nH]c2ccccc2c1C(c1cc(Cl)cc([N+](=O)[O-])c1O)c1c(C(=O)O)[nH]c2ccccc12	17.8µM	20µM	35.5µM	44.7µM	79.4µM	50.1µM	75.2	26.9	21.5µM	n	u
COc1ccc(Br)cc1/C=c1\sc2nc(-c3ccco3)nn2c1=O	8.9µM	3.2µM	4.5µM	35µM	u	20µM	60	30	17µM	19µM	7.6µM	Pol kappa inh-2=12
CCC(CC)C(=O)N1CCc2cc(OC)c(OC)cc2C1COc1ccccc1OC (centres undefined)	n	n	n	x	n	n	x	x	x	x	x
Cc1cc2nc3c(=O)n(C)c(=O)n(C)c3nc2cc1N=CN(C)C	n	n	n	x	n	n	x	x	x	x	x
COc1ccc(-c2nn(-c3ccccc3)cc2/C=C2/SC(=S)N(CCC(=O)O)C2=O)c(C)c1	u	31.6µM	31.6µM	n	u	u	75.2	u	x	x	x	FEN1 inh-2=67.5
CCCCOc1ccc(-c2nnn(CC(=O)NCc3ccco3)n2)cc1	u	n	n	n	n	n	x	x	x	x	x
O=C(O)CC(CCc1ccccc1)OC1OC(CO)C(O)C(O)C1O (centres undefined)	1.8µM	0.79µM	0.71µM	u	7.9µM	2µM	2.7	11	1.7µM	n	1.5µM	TbPGK inh=u;GALK confirm=53µM;GALK redox cs=n;HEK293 viability=n;FEN1 inh-2=27
CC(C)CSc1nnc(-c2ccccc2)c(-c2ccccc2)n1	n	n	n	x	n	n	x	x	x	x	x
Cc1ccc(-n2nc(CO)c(C(=O)NCc3cccnc3)n2)cc1	n	n	n	x	n	n	x	x	x	x	x
CCCCNc1nc2c(c(=O)n(Cc3ccc(Cl)c(Cl)c3)c(=O)n2C)n1C	n	u	n	x	n	n	x	x	x	x	x
O=C(NCCc1ccccc1Cl)c1ccc2c(c1)nc1n2CCCCC1	n	n	n	x	n	n	x	x	x	x	x
O=C(COC(=O)c1cncc(Br)c1)NCc1ccco1	u	10µM	22.4µM	50.1µM	n	79.4µM	23.8	u	x	x	x	Pol kappa inh-2=23.8
Cc1cc(NC(=O)CCS(=O)(=O)c2cc3c4c(c2)CCN4C(=O)CC3)ccc1Br	n	n	n	x	n	n	x	x	x	x	x
O=C(COC(=O)c1ccccc1)Nc1ncc([N+](=O)[O-])s1	2.2µM	0.79µM	x	3µM	45µM	22µM	2.7	1.7	3.4µM	24µM	1.1µM	TbPGK inh=3.3µM;Pol kappa inh-2=0.75;FEN1 inh-2=67
CCC(=O)OCc1cc(=O)n2nc(C3CC3)sc2n1	n	n	n	x	n	n	x	x	x	x	x

Screens as filed in PubChem.
